Assay outcomes from PubChem.
mHTT-CaM PPI inh: mutant huntingtin-calmodulin interaction inhibitors – biochemical, AlphaScreen, primary screen; AlphaScreen His-mHTT/GST-CaM binding, luminescence; P42858; AID 1671202, 2021; inhibition, % at 15 µM; actives 3.6% (n = 190,000)
Target sequence (P42858 whole entry, looked up, change not shown): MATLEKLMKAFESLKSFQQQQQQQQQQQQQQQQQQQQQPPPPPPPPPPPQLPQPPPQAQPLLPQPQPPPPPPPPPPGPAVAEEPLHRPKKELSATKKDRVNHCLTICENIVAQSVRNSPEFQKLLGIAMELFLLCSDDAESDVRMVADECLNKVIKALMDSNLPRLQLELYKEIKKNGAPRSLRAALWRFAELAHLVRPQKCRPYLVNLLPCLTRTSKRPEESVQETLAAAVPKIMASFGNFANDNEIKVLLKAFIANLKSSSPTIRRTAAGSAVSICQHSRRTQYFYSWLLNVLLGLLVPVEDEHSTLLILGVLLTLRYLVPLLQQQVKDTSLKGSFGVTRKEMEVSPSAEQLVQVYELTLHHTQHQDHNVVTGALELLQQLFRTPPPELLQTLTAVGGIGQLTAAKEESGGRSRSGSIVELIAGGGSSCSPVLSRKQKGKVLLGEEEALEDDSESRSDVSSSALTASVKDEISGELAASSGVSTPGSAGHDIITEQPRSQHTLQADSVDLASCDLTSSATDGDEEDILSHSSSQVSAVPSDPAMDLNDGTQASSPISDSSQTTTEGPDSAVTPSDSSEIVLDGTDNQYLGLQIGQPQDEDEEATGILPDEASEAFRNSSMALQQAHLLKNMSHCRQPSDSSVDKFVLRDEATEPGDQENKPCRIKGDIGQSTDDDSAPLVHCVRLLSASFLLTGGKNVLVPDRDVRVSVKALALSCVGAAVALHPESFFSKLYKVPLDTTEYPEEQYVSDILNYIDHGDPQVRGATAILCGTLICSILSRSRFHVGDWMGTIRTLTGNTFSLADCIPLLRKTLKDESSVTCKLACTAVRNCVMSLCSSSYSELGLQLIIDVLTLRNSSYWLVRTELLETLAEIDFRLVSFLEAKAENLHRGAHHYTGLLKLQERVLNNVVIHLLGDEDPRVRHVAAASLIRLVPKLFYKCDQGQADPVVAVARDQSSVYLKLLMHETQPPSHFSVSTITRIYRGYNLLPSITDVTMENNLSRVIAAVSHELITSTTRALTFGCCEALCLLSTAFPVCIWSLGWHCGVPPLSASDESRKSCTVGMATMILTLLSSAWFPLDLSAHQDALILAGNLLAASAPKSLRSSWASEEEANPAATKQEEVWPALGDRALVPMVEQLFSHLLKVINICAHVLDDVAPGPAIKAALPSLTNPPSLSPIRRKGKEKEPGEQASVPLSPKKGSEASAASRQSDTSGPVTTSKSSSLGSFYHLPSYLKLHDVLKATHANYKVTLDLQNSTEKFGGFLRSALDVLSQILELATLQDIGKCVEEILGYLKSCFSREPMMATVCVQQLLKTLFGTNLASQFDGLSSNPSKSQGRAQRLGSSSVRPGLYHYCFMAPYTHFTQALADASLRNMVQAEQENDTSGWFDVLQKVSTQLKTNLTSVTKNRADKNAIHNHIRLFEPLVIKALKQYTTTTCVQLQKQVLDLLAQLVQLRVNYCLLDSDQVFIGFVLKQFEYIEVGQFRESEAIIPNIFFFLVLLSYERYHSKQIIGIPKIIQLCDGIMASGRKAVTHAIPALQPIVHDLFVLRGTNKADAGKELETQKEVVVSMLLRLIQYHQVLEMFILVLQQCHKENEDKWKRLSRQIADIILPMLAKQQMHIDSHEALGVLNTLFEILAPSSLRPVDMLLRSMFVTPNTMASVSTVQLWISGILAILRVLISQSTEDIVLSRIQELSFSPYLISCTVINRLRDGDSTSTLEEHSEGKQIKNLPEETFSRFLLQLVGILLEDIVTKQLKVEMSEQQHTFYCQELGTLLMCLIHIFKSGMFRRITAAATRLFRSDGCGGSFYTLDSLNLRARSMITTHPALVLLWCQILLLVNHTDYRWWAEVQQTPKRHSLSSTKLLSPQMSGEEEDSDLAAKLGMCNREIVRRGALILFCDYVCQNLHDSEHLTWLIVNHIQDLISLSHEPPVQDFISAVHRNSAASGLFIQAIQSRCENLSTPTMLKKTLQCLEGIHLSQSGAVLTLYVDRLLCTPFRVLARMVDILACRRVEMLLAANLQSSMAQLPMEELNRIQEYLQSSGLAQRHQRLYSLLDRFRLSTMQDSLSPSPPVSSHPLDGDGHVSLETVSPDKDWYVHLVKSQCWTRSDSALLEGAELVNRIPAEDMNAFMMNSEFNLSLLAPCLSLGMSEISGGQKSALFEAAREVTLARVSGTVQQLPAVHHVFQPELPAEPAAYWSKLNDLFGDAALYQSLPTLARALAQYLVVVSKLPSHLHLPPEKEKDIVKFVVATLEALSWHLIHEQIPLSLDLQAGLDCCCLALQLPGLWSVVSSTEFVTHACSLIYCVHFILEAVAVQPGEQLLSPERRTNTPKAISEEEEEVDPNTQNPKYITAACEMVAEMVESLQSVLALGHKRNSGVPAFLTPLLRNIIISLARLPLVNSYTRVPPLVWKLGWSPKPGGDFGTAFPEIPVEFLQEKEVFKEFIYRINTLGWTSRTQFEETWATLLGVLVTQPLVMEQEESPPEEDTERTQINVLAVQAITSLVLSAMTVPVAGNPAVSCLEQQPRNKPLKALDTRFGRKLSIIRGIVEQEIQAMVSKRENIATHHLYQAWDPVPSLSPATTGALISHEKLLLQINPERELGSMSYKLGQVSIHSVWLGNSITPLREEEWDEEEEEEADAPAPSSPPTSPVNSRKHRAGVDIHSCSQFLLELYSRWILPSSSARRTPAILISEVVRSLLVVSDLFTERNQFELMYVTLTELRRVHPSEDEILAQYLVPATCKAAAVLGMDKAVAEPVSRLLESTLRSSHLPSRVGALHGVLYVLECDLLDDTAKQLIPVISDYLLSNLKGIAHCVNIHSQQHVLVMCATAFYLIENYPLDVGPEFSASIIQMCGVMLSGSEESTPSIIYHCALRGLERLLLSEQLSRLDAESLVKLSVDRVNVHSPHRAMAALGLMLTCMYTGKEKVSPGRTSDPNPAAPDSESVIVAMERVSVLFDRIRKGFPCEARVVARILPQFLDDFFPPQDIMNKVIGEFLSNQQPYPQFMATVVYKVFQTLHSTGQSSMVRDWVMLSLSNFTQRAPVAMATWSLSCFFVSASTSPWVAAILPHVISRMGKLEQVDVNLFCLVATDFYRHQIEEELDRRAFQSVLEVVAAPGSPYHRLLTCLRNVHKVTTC
Pf apPOL inh: Pf-apPOL inhibitors, biochemical, fluorescence; AID 1794808, 2022; Recombinant Pf-apPOL, molecular beacon fluorescence, 1.5 h; actives 0.25% (n = 210,000); inhibition, % at 10 µM
Hits are given with their value. The sample as a whole holds a higher share of hits than the screen did. No stated cut-off is given here; in the data, active means inhibition above about 50%; inactive means the rest.

Screening Cc1ccc(-c2nc(C)c(C(=O)N3CCC(C(C)C(=O)NCCC(C)C)CC3)s2)cc1 (stereo unspecified) returned mHTT-CaM PPI inh inactive and Pf apPOL inh inactive.
For COc1cccc(NC(=O)c2ccc(C(C)(C)C)cc2)c1 the results were mHTT-CaM PPI inh inactive and Pf apPOL inh inactive.
For O=C(NCCc1ccccc1)c1ccc([N+](=O)[O-])o1 the results were mHTT-CaM PPI inh inactive and Pf apPOL inh inactive.
`Brc1ccc(-c2noc(C3CCCCC3)n2)o1` gave mHTT-CaM PPI inh inactive.
`COc1ccc(C2=C/C(=C\c3cc(OC)c(OC)cc3[N+](=O)[O-])C(=O)O2)cc1` gave mHTT-CaM PPI inh inactive and Pf apPOL inh inactive.
`Cc1cc(OCC(=O)NC(C)C)ccc1Cl` gave mHTT-CaM PPI inh 90.5 and Pf apPOL inh inactive.
O=C1NN(c2ccc(Cl)c(Cl)c2)C(=O)/C1=C/c1ccc(-c2ccc3c(c2)C(=O)OC3)o1 was read as mHTT-CaM PPI inh 68 and Pf apPOL inh inactive.
`Cc1cc(C(=O)Nc2cccc(OC(C)C)c2)c(C)o1` gave mHTT-CaM PPI inh 51.1 and Pf apPOL inh inactive.
`COc1ccc2c(c1OC)C(=O)OC2Nc1ccc(Cl)cc1` (stereo unspecified) gave mHTT-CaM PPI inh inactive and Pf apPOL inh inactive.
For CCn1ccc2oc(C)c(C(=O)N3CCN(c4cccc(C)c4C)CC3)c2c1=O the results were mHTT-CaM PPI inh 66 and Pf apPOL inh inactive.
Cc1ccccc1CNC(=O)c1csc(-c2cn(C)c3ncccc23)n1 was read as mHTT-CaM PPI inh 71.8 and Pf apPOL inh inactive.
COc1ccc(Cl)cc1N(CC(=O)Nc1cccc([N+](=O)[O-])c1)S(C)(=O)=O was read as mHTT-CaM PPI inh inactive and Pf apPOL inh inactive.
`CN(C)c1ccc(/C=C2/N=C(c3ccc(Br)o3)OC2=O)cc1` gave mHTT-CaM PPI inh inactive and Pf apPOL inh inactive.
For COc1ccc(N2CCN(C(=O)C3CCC3)C(C)C2=O)c(OC)c1 (stereo unspecified) the results were mHTT-CaM PPI inh inactive and Pf apPOL inh inactive.
COc1ccc(Cl)cc1NC(=O)c1c(NCc2ccncc2)sc2c1CCC(C)C2 (stereo unspecified) was read as mHTT-CaM PPI inh 73 and Pf apPOL inh inactive.
For COc1ccc(NC(=O)C(Cl)Cl)cc1OC the results were mHTT-CaM PPI inh inactive and Pf apPOL inh inactive.
`CC1CN(C(=O)Cc2ccsc2)CC1c1nc(-c2ccncc2)no1` (stereo unspecified) gave mHTT-CaM PPI inh inactive and Pf apPOL inh inactive.
Clc1ccccc1C1Cn2cnc(-c3nc(-c4ccccn4)no3)c2CO1 (stereo unspecified) was read as mHTT-CaM PPI inh 100 and Pf apPOL inh inactive.
`Cc1cc(C(=O)N2CCN(c3nc(CN4CCOCC4)cs3)CC2)nn1C` gave mHTT-CaM PPI inh inactive and Pf apPOL inh inactive.
For O=C1OC2(CCCCC2)OC(=O)C1=CNc1ccccc1F the results were mHTT-CaM PPI inh inactive and Pf apPOL inh inactive.
`CCCn1cc2c3c(cccc31)CN(C(=O)c1ccccc1F)CC2` gave mHTT-CaM PPI inh 51.5 and Pf apPOL inh inactive.
`O=C(c1ccc(C(F)(F)F)cc1)N1CCC(=O)N([C@H](COCc2ccc(C(F)(F)F)cc2)Cc2ccccc2)CC1` gave mHTT-CaM PPI inh 99.2 and Pf apPOL inh inactive.
`N#Cc1ccc(-n2nnc3ccccc32)c([N+](=O)[O-])c1` gave mHTT-CaM PPI inh inactive and Pf apPOL inh inactive.
Screening CCN1c2cc(C)ccc2-n2cccc2C12CCN(C(=O)NC1CCCC1)CC2 returned mHTT-CaM PPI inh 71.7 and Pf apPOL inh inactive.
Screening CC(C)(C)CC(C)(C)N=C1Nc2ccc(Cl)cc2NC12C[C@H]1CCC(=O)N3CC[C@@H](C2)[C@@H]13 (stereo partly specified) returned mHTT-CaM PPI inh 95 and Pf apPOL inh inactive.
CC1CCN(CC(=O)N2N=C(c3ccc(F)cc3)CC2c2cccn2C)CC1 (stereo unspecified) was read as mHTT-CaM PPI inh 52 and Pf apPOL inh inactive.
Screening CCN1c2cc(C)ccc2-n2cccc2C12CCN(C(=O)Nc1cccc(OC)c1)CC2 returned mHTT-CaM PPI inh 55.5 and Pf apPOL inh inactive.
Screening Cc1c(Cl)cccc1NS(=O)(=O)c1cc2c(s1)CCN(C(=O)C1CCC1)C2 returned mHTT-CaM PPI inh 50.6 and Pf apPOL inh inactive.
For CC12C=CC(C)(O1)C1C(=O)N(c3ccc4c(c3)OCO4)C(=O)C12 (stereo unspecified) the results were mHTT-CaM PPI inh inactive and Pf apPOL inh inactive.
CCCc1noc(-c2ccc(OC)cc2)n1 was read as mHTT-CaM PPI inh inactive and Pf apPOL inh inactive.
For COc1cc(OC)cc(C(=O)N2CC3CC(NC(=O)c4cccnc4)C2C3)c1 (stereo unspecified) the results were mHTT-CaM PPI inh inactive and Pf apPOL inh inactive.
OC[C@H]1O[C@@H](n2cnc3c(NC4CCCCC4)ncnc32)[C@H](O)[C@@H]1O was read as Pf apPOL inh inactive.
For O=C(c1ccc(Sc2cccc(Cl)c2)c([N+](=O)[O-])c1)N1CCC2(CC1)OCCO2 the results were mHTT-CaM PPI inh 60.0 and Pf apPOL inh inactive.
CC(C)CNC(=O)c1nn2c(c1Cl)NC(c1cccs1)CC2C(F)(F)F (stereo unspecified) was read as mHTT-CaM PPI inh inactive and Pf apPOL inh inactive.
Screening COc1ccc(S(=O)(=O)CCCC(=O)N2CCN(c3ccccc3)CC2)cc1 returned mHTT-CaM PPI inh inactive and Pf apPOL inh inactive.
`CC(C)C[C@@H](COCc1ccc(F)cc1)N1CCN(C(=O)c2cccc(C(F)(F)F)c2)CCC1=O` gave mHTT-CaM PPI inh 60 and Pf apPOL inh inactive.
Cc1ccc(NC(=O)CN(c2ccc(I)cc2)S(C)(=O)=O)c(C)c1 was read as mHTT-CaM PPI inh inactive and Pf apPOL inh inactive.
Screening C=CCc1c(C)c(C#N)c2nc3ccccc3n2c1NCCCN(CC)CC returned mHTT-CaM PPI inh inactive and Pf apPOL inh inactive.
COc1ccc(C(O)CN2CCN(c3cc(C)ccc3C)CC2)cc1 (stereo unspecified) was read as mHTT-CaM PPI inh inactive and Pf apPOL inh inactive.
Cc1noc(C2CN(C(=O)CN3CCOCC3)CC23CCN(C)CC3)n1 (stereo unspecified) was read as mHTT-CaM PPI inh inactive and Pf apPOL inh inactive.
`CCc1cccc2c3c([nH]c12)CCC(NC(=O)C(C)CC)C3` (stereo unspecified) gave mHTT-CaM PPI inh inactive and Pf apPOL inh inactive.
`COc1ccccc1C1C(C#N)=C(C(C#N)C#N)NC(O)(C2CC2)C1[n+]1ccc(C)cc1` (stereo unspecified) gave mHTT-CaM PPI inh inactive and Pf apPOL inh inactive.
`Cc1ccsc1/C=C1\SC(c2ccccc2)=NC1=O` gave mHTT-CaM PPI inh inactive and Pf apPOL inh inactive.
For COc1cc(NC(=O)CCN2C(=O)c3ccccc3C2=O)c(OC)cc1Cl the results were mHTT-CaM PPI inh inactive and Pf apPOL inh inactive.
Screening C=CCNC(=O)C1CC(c2ccc(OC)cc2)=NO1 (stereo unspecified) returned mHTT-CaM PPI inh inactive and Pf apPOL inh inactive.
`O=C(Nc1cc([N+](=O)[O-])cc2oc(-c3ccccc3)cc12)c1ccc2c(c1)OCO2` gave mHTT-CaM PPI inh inactive and Pf apPOL inh inactive.
Screening O=C(Nc1ccccc1F)C(NS(=O)(=O)c1cccs1)c1ccccc1 (stereo unspecified) returned mHTT-CaM PPI inh inactive and Pf apPOL inh inactive.
COc1ccccc1C1CC(c2cccc(F)c2)=NN1C(=O)CN1CCOCC1 (stereo unspecified) was read as mHTT-CaM PPI inh 66 and Pf apPOL inh inactive.
For COc1ccc(C2/C=C\CN(S(=O)(=O)c3ccc4ccccc4c3)CC(=O)N2Cc2ccc(F)cc2)cc1 (stereo unspecified) the results were mHTT-CaM PPI inh inactive and Pf apPOL inh inactive.
`Cc1cc(C2CCCN2C(=O)c2cnn3c(C(F)(F)F)cc(-c4cccs4)nc23)on1` (stereo unspecified) gave mHTT-CaM PPI inh inactive and Pf apPOL inh inactive.
For COCC(=O)N1CCc2c(c(-c3nc(Cc4ccccc4)no3)nn2C)C1 the results were mHTT-CaM PPI inh inactive and Pf apPOL inh inactive.
